For ten molecules, outcome and Potency results are on record in PubChem BioAssay (Tox21).

The nature of assay [1]: qHTS assay to identify small molecule agonists of the vitamin D receptor (VDR) signaling pathway - cell viability counter screen (AID 743224). Also: series mostly up to about 63 µM; nearly all actives have a fitted effect of over 50% in size. In outline: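 CellTiter-Glo viability readout on VDR-bla cells, measured after 16 h of compound treatment at 37C in the same wells.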
A short description of assay [2]: qHTS assay to identify small molecule antagonists of the vitamin D receptor (VDR) signaling pathway - cell viability counter screen (AID 743225). Also: nearly all actives have a fitted effect of over 50% in size. The method, boiled down: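 Cytotoxicity counter screen read by CellTiter-Glo luminescence (30 min, room temperature) in the same wells as the VDR-bla antagonist readout. HEK 293T VDR-UAS-bla cells had 16 h at 37C with compound and 3 nM (final) 1-alpha,25-dihydroxyvitamin D3, then 2 h with FRET substrate.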

Assay [3] in a line: qHTS assay to identify small molecule agonists of the NFkB signaling pathway (AID 1159509; active = well fitted curve in the direction sought with a large enough effect in the signal ratio in the repeat runs, not every such curve was filed as active; the % refers to the signal ratio; also: series mostly up to about 61 µM). The method, boiled down:
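Beta-lactamase reporter assay run in quantitative high-throughput format on an NF-kB-responsive ME-180 line, with 5 hr compound treatment and a FRET-based blue/green fluorescence readout.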

Assay [4] in a line: qHTS assay to identify small molecule agonists of the NFkB signaling pathway - cell viability counter screen (AID 1159515; calls by dose curve; also: series mostly up to about 61 µM; nearly all actives have a fitted effect of over 55% in size). In outline:
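Tox21 library compounds were tested for cytotoxicity against NFkB-bla ME-180 cells during a 5 hr exposure at 37 C. CellTiter-Glo luminescence served as the viability read-out.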

A short description of assay [5]: qHTS assay to identify small molecule agonists of the endoplasmic reticulum stress response signaling pathway (AID 1159516; active = well fitted activation curve with a large enough effect in the signal ratio in the repeat runs, not every such curve was filed as active; the % refers to the signal ratio). The method, boiled down:
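Fluorescence at 460 and 530 nm (405 nm excitation) reports beta-lactamase from an ER stress response element in HeLa cells treated 5 hr at 37 C.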

Assay [6] is described as follows: qHTS assay to identify small molecule agonists of the endoplasmic reticulum stress response signaling pathway - cell viability counter screen (AID 1159517; calls by dose curve; also: series mostly up to about 61 µM; nearly all actives have a fitted effect of over 50% in size). In outline:
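Steps: seed 1,500 ESRE-bla HeLa cells per well; incubate overnight at 37 C, 5% CO2; add compounds in DMSO for 5 hr; run FRET substrate 2 hr RT; add CellTiter-Glo, wait 30 min, read luminescence.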

A short description of assay [7]: qHTS assay to identify small molecule antagonists of the retinoid-related orphan receptor gamma (ROR-gamma) signaling pathway - cell viability counter screen (AID 1159520). Also: nearly all actives have a fitted effect of over 50% in size. The method, boiled down: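 Tet-on ROR gamma CHO cells were given compounds for 2 hr, then doxycycline hyclate at 1 uM final, and incubated 16 hr at 37 C. Viability was measured as ATP content by CellTiter-Glo luminescence.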

Assay [8] concerns the target Nuclear receptor ROR-gamma (Homo sapiens) (UniProt P51449). Briefly: qHTS assay to identify small molecule antagonists of the retinoid-related orphan receptor gamma (ROR-gamma) signaling pathway (AID 1159521). The method, boiled down: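 Antagonist read-out: drop in luminescence (ONE-Glo) from an RORE-LUC reporter in CHO cells with doxycycline-inducible ROR-gamma; 2 hr compound pretreatment, 1 uM doxycycline, 16 hr incubation at 37 C.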

The nature of assay [9]: qHTS assay to identify small molecule agonists of the AP-1 signaling pathway - cell viability counter screen (AID 1159525; calls by dose curve; also: nearly all actives have a fitted effect of over 55% in size). The method, boiled down:
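Same-well cytotoxicity counter screen of the Tox21 10K library in ME-180 cells. The readout is ATP-dependent luminescence after 5 h compound treatment. Data are normalised to DMSO and tetra n-octyl ammonium bromide controls.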

Assay [10] can be described thus: qHTS assay to identify small molecule agonists of the AP-1 signaling pathway (AID 1159526; calls by dose curve).
Assay [11] has as its target Retinoic acid receptor RXR-alpha (Homo sapiens) (UniProt P19793). Briefly: qHTS assay to identify small molecule agonists of the RXR signaling pathway (AID 1159527; calls by dose curve; also: nearly all actives have a fitted effect of over 35% in size; also: potency is read from the fitted curve at half-maximal effect). In outline:
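Agonist-mode beta-lactamase reporter assay: HEK 293T RXR-alpha-UAS-bla cells treated 16 hr at 37 C with compounds, 9-cis retinoic acid as positive control. LiveBLAzer FRET substrate, 405 nm excitation, 460/530 nm emission.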

Assay [12] is described as follows: qHTS assay to identify small molecule agonists of the RXR signaling pathway - cell viability counter screen (AID 1159529). The method, boiled down:
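CellTiter-Glo luminescence gave viability in the wells also read for beta-lactamase. Cells (RXR-alpha-UAS-bla HEK 293T, 2% charcoal-stripped FBS medium) had 5 hr plating, then 16 hr compound exposure at 37 C; tetraoctyl ammonium bromide served as positive control.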

The nature of assay [13]: qHTS assay to identify small molecule antagonists of the retinoid acid receptor (RAR) signaling pathway - cell viability counter screen (AID 1159551). Also: nearly all actives have a fitted effect of over 35% in size. The method, boiled down:
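In this counter screen, the RARE-luciferase line C3RL4 was exposed for 6 h at 37 C and 5% CO2 to compounds with retinol at 1 uM final. Cellular ATP, read by luminescence, served as the viability measure.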

Assay [14] can be described thus: qHTS assay to identify small molecule agonists of the retinoic acid receptor (RAR) signaling pathway (AID 1159553). Also: potency is read from the fitted curve at half-maximal effect. The method, boiled down:
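In this cell-based screen, 1,000 C3RL4 cells per well were cultured overnight, dosed with test chemicals in DMSO for 6 hr, and assessed for RARE luciferase luminescence.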

A short description of assay [15]: qHTS assay to identify small molecule antagonists of the retinoic acid receptor (RAR) signaling pathway (AID 1159552; also: nearly all actives have a fitted effect of over 50% in size). In outline:
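Luminescent RARE reporter read-out in C3RL4 cells: 6 hr co-treatment at 37 C of test compounds with retinol at 1 uM final. Cells plated overnight beforehand; luciferase reagent incubated 30 min at room temperature before reading.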

Molecules are shown by their SMILES. Values joined by “and” are separate entries in the source; they are usually repeats but may differ in a detail not shown here. Identical values can stand only once. Inconclusive results are not listed. More than one record can exist for a structure, and the calls need not agree. Active and inactive are the calls of the source. Unless noted, calls follow the shape of the dose curve; as a rule, active = well fitted curve in the direction sought with a large enough effect in the repeat runs; inconclusive = weak or mixed curves; inactive = no such curve, though single readings can be large; an effect the other way counts as inactive or inconclusive.

Sequence of Retinoic acid receptor RXR-alpha (Homo sapiens) (P19793 whole entry, looked up): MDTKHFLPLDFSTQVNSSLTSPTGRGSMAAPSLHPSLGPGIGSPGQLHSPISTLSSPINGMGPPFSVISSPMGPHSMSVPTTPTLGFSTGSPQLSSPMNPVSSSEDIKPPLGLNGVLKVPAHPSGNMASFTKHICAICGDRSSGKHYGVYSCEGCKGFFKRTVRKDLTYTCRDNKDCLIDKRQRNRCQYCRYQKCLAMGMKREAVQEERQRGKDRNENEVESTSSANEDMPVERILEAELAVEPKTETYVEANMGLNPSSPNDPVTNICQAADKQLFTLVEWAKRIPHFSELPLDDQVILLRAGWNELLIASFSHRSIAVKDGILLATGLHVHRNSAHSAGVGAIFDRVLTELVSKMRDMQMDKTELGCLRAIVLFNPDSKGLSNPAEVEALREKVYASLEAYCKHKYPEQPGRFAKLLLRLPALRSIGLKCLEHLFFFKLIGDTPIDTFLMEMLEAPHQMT

In the case of `COCCOC(=O)c1ccccc1C(=O)OCCOC`, the call in assay [1], in [2], in [3], in [4], in assay [5] and in [7] was inactive. Further, the result in assay [9], in [12] and in assay [13] was inactive. Also, the Potency result in assay [6], in assay [8], in assay [10], in assay [11] and in [14] was “inactive” in each case.

`C=C(C)C(=O)OCC(C)C`: the molecule was classed as inactive in [1], in [2], in assay [3], in assay [4], in [5] and in assay [7]. Further, the outcome in assay [9], in assay [12], in assay [13] and in assay [15] was inactive. The Potency result in assay [6], in [8], in assay [10], in [11] and in assay [14] was “inactive” throughout.

Take `NCCNCCN`: the molecule was called inactive in assay [1], in assay [2], in assay [3], in [4], in assay [5] and in [7]. The result in assay [9], in assay [12], in assay [13] and in [15] was inactive. Moreover, the Potency entry in [6], in [8], in [10], in assay [11] and in assay [14] was “inactive” each time.

Turning to `Cc1ccc(S(=O)(=O)N=C=O)cc1`, the molecule was called inactive in assay [1], in assay [2], in assay [3], in assay [4], in assay [5] and in [7]. Further, the molecule was called inactive in assay [9], in assay [12] and in assay [13]. The Potency entry in assay [6], in [8], in assay [10], in assay [11] and in [14] was “inactive” throughout.

Take `Nc1ccc(Cl)c(N)c1`: the result in assay [1], in [2], in assay [3], in assay [4], in assay [5] and in assay [7] was inactive. Besides, the outcome in assay [9], in assay [12], in assay [13] and in assay [15] was inactive. In addition, the Potency entry in [6], in assay [8], in assay [10] and in assay [11] was “inactive” in each case. Moreover, the Potency in assay [14] was 68.6 µM (active).

In the case of `CC(O)CC(C)(C)O` (stereo not given), the call in assay [1], in assay [2], in assay [3], in [4], in [5] and in [7] was inactive. Besides, the molecule was classed as inactive in [9], in assay [12] and in assay [13]. The Potency result in assay [6], in assay [8], in [10], in assay [11] and in [14] was “inactive” throughout.

Consider `CCCCCCC=O`, for which the result in assay [1], in [2], in assay [3], in assay [4], in assay [5] and in [7] was inactive. For the same molecule, the molecule was called inactive in assay [9], in assay [12] and in assay [13]. The Potency entry in [6], in assay [8], in [10], in assay [11] and in assay [14] was “inactive” each time.

Take `CC(=O)OC1CC(C)OC(C)O1` (stereo not given): the molecule was classed as inactive in assay [1], in [2], in [3], in assay [4], in [5] and in assay [7]. Also, the molecule was called inactive in assay [9], in assay [12], in assay [13] and in assay [15]. Moreover, the Potency entry in assay [6], in [8], in assay [10], in assay [11] and in assay [14] was “inactive” throughout.

With `Cc1ccc2ncccc2c1`, the molecule was called inactive in assay [1], in assay [2], in assay [3], in assay [4], in assay [5] and in assay [7]. For the same molecule, the molecule was classed as inactive in assay [9], in [12], in assay [13] and in [15]. In addition, the Potency entry in [6], in assay [8], in [10] and in assay [14] was “inactive” throughout. The Potency result in [11] was “inactive and 13.8 µM (active)”.

Turning to `CCNc1cccc(C)c1`, the molecule was called inactive in [1], in [3], in [4], in assay [5], in assay [7] and in [9]. Moreover, the call in assay [12], in [13] and in [15] was inactive. For the same molecule, the Potency result in assay [6], in assay [8], in assay [10], in assay [11] and in assay [14] was “inactive” each time.
